In PubChem BioAssay AID602144 (Vanderbilt Specialized Chemistry Center, 2011) one finds remaining activity data, which are given here for 13 compounds.

The source made the active and inactive calls. Cut-off read from the data, not from the text of the source: active = remaining activity below about 50%; inactive = the rest.

The target in the test is Phospholipase D1 (Homo sapiens) (UniProt Q13393). The test is described as follows: cellular phospholipase D1 activity inhibition – Calu-1 cells, single concentration (AID 602144).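 Note: tested at 200 nM.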 The following applies: cellular PLD1 activity, stronger effect = lower value.
Chain of Phospholipase D1 (Homo sapiens) (Q13393 whole entry, looked up): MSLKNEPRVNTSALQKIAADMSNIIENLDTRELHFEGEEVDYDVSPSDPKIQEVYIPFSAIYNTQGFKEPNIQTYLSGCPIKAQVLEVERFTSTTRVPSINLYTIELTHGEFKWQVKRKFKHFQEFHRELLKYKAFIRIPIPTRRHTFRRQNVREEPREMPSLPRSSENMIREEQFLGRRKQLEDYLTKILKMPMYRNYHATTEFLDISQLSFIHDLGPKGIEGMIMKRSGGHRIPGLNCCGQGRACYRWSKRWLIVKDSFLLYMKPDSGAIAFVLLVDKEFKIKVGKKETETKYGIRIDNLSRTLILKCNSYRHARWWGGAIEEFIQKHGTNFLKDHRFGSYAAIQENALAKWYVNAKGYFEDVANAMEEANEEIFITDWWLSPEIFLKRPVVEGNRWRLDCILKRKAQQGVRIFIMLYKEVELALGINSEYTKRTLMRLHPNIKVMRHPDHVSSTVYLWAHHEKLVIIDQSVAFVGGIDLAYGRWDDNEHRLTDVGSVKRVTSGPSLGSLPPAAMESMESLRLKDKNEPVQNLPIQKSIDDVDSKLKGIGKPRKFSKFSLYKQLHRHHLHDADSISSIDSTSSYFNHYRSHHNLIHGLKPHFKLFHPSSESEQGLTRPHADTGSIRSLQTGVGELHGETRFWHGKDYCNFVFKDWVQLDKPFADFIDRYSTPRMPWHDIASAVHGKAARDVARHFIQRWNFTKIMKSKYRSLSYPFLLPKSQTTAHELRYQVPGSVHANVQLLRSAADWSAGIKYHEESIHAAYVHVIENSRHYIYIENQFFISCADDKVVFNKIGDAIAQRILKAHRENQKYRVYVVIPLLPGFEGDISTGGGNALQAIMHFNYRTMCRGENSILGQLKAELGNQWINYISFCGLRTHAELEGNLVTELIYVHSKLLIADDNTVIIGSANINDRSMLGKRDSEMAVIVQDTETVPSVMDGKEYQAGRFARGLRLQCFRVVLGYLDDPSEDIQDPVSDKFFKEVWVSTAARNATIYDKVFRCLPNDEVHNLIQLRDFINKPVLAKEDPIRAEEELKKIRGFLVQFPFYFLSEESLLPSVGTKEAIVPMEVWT
Chain of Phospholipase D1 (Homo sapiens) (Q13393 whole entry, looked up): as above
With `O=C(NCCN1CCC(n2c(=O)[nH]c3ccccc32)CC1)Nc1cccc(C(F)(F)F)c1`, the remaining activity – broadly, the signal under treatment as a percentage of the control signal – was 135% (inactive).

As for `O=C(NCCN1CCC2(C=Cc3ccccc32)CC1)c1cnc2ccccc2c1`, the remaining activity was 126% (inactive).

For the compound `C[C@H](N)CN1CCC(c2nc3ccccc3n2C)CC1` (tested in a mixture with another compound), the remaining activity was 88.8% (inactive).

As for `CN(CCN1CCC(n2c(=O)[nH]c3ccccc32)CC1)C(=O)c1ccc2ccccc2c1`, the remaining activity is 75.5% (inactive).

As to `CC(C)C(=O)N[C@@H](C)CN1CCC(n2c(=O)[nH]c3ccccc32)CC1`, the remaining activity is 104% (inactive).

In the case of `O=C(NCCN1CCC(n2c(=O)[nH]c3ccccc32)CC1)Nc1cccc(OC(F)(F)F)c1`, the remaining activity is 131% (inactive).

With `O=C(NCCN1CCC2(CC1)CNCc1ccccc12)c1ccc2ccccc2c1`, the remaining activity was 122% (inactive).

As for `O=C(NCCN1CCC(n2c(=O)[nH]c3cc(Cl)ccc32)CC1)c1ccc2ccccc2c1`, the remaining activity is 10.3% (active).

`O=C(NCCN1CCC(n2c(=O)[nH]c3ccc(F)cc32)CC1)c1cccc2c1C(=O)c1ccccc1-2`: the remaining activity was 0% (active).

As to `O=C(NCCN1CCC(n2c(=O)[nH]c3ccccc32)CC1)c1ccc2ccc3c4c2c1CC=C4CC=C3`, the remaining activity is 95.6% (inactive).

On to `O=c1[nH]c2ccccc2n1C1CCN(CCNS(=O)(=O)c2cccc3cccnc23)CC1`, for which the remaining activity is 121% (inactive).

In the case of `O=C(NCCN1CCC(C(=O)Nc2ccccc2)CC1)c1ccc2ccccc2c1`, the remaining activity was 102% (inactive).

Consider `Cc1ccc(S(=O)(=O)NCCN2CCC(n3c(=O)[nH]c4ccccc43)CC2)cc1`, for which the remaining activity is 104% (inactive).
